Experimental findings from PubChem BioAssay (EPA / NIEHS) are described below.

Several values for one entry are separate records, joined by “and”; a condition that tells them apart may be missing. Equal values may be shown once. Results filed as inconclusive are left out. Some compounds were tested as several samples or in several runs, with calls that do not always agree. Activity calls are given as the source filed them. How the source made its calls: active means hit-call score of the fitted dose curve at least 0.9, where 1 is the maximum; inconclusive means response in the unintended direction; inactive means score below 0.9.

This assay in a line: TOX21_p53_BLA_p4_viability: Viability Assessment in the Tox21 HCT-116 p53 Agonism Beta-lactamase Assay, Phase 4 (AID 2283597).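 Further: hits lower the luminescence signal meaning cytotoxicity.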 An excerpt: TOX21_p53_BLA_p4 is a cell-based, single-readout assay that uses HCT116, a human intestinal cell line, […] in a 1536-well plate.TOX21_p53_BLA_p4_viability is an assay readout measuring cellular ATP content and detected with CellTiter-Glo Luciferase-coupled ATP quantitation.TOX21_p53_BLA_p4_viability used a type of viability reporter where loss-of-signal activity can be used to understand changes in the cell viability. Furthermore, this assay endpoint can be referred to as a secondary readout, because this assay has produced multiple assay endpoints where this one serves a viability function. To generalize the intended target to other relatable targets, this assay endpoint is annotated to the cell cycle intended target family, where the subfamily is cytotoxicity.
Thawing Method: Place 14 mL of pre-warmed thaw medium into a 15 mL of conical tub. Remove the vial of cells to be thawed from liquid nitrogen and thaw rapidly by placing at 37C in a water bath with gentle agitation for 1-2 minutes. Decontaminate the vial by wiping with 70% ethanol before opening in a biological safety cabinet. Transfer the vial contents drop-wise into 14 mL of thaw medium in a sterile 15-mL conical tub. Centrifuge cells at 900 rpm for 4 minutes and resuspend in thaw medium. Transfer contents to the T75 tissue culture flask containing Thaw Medium and place flask in a humidified 37C/5% CO2 incubator. Switch to growth medium at first passage.Propagation Method: Aspirate medium, rinse once in DPBS, add 0.25% Trypsin/EDTA and swirl to coat the cell evenly. Add an equal volume of Growth Medium to inactivate Trypsin after 2-3 minutes incubation at 37C. Centrifuge cells at 900 rpm for 4 minutes and resuspend in growth medium. Cell should be passage or fed at least twice a week.Assay Protocol: Harvest cells from culture in growth medium and resuspend in assay medium. 2.2 Dispense 4000 cells/5 uL/well into 1536-well black/clear bottom plates using a Multidrop dispenser. After the cells were incubated at 37C for 5 hours, 23 nL of compounds dissolved in DMSO were transferred to the assay plate by a PinTool resulting in a 217-fold dilution. Incubate the plates for 16 hours at 37C, 5% CO2. Add 1 uL of 6X LiveBLAzer FRET B/G (CCF4-AM) Substrate Mixture to each well using a BioRAPTR dispenser and incubate the plates at room temperature for 2 hours. Measure fluorescence intensity at 460 and 530 nm emission and 405 nm excitation by an Envision detector. Data is expressed as the ratio of 460nm/530nm emissions. Add 4 uL of Cell-titer Glo to each well using BioRAPTR and incubate the plates at room temperature for […]. For cell viability readout that measures cytotoxicity, 4 ul/well of CellTiter-Glo reagent was added into the assay plates using a Flying Reagent Dispenser. After 30 min incubation at room temperature, the luminescence intensity in the plates was measured using a ViewLux plate reader.
As usually defined, the AC50 is the concentration giving half of the maximal activity seen. In the case of `Nc1cc(Cl)c(-c2cc(Cl)c(N)cc2Cl)cc1Cl`, the AC50 is 40.7 µM (active) and 29.6 µM (active).

With `O=C(c1cc(O)c(O)c(O)c1)c1ccc(O)c(O)c1O`, the result was inactive.

Turning to `O=C(Nc1cccc([N+](=O)[O-])c1)c1cc2ccccc2cc1O`, the AC50 was 16.6 µM (active).

As to `O=C1c2ccccc2C(=O)c2c(O)c(O)cc(O)c21`, the compound was called inactive.

`CCCC=O`: the outcome was inactive.

In the case of `Cc1ccc(C(=O)c2ccccc2)cc1`, the compound was called inactive.

In the case of `Cc1cc(=O)oc2cc(O)ccc12`, the compound was called inactive.

Regarding `CC1=NN(c2ccccc2)C(=O)C1`, the result was inactive.

For the compound `CCCCCCCCCCCC[N+](C)(C)CCCCCCCCCCCC`, the AC50 is 46.1 µM (active).

`CC1=CC(=O)c2ccccc2C1=O`: the AC50 was 72.7 µM (active) and the result was inactive.

With `CCCCCCCCCCCCCCCCCC[N+](C)(C)Cc1ccccc1`, the AC50 was 38.1 µM (active).

Regarding `O=C(c1ccccc1)c1ccccc1`, the compound was classed as inactive.

For `CCCCCCCCCCCC(=O)NCCCN(C)C`, the AC50 is 29 µM (active).

As for `CC(C)(C)c1ccc(O)c(O)c1`, the outcome was inactive.

For the compound `CN(C)CCOC(c1ccccc1)c1ccccc1`, the compound was classed as inactive.

Consider `Cc1ccccc1C(OCCN(C)C)c1ccccc1` (stereo not given), for which the call was inactive.

With `CCCCCC(C)OC(=O)COc1ccc(Cl)c2cccnc12` (stereo not given), the call was inactive.

Regarding `O=C1OC2(c3ccccc31)c1cc(I)c(O)c(I)c1Oc1c2cc(I)c(O)c1I`, the AC50 is 58.1 µM (active) and the result was inactive.

For `Cc1cc(Cc2cc(C)cc(C(C)(C)C)c2O)c(O)c(C(C)(C)C)c1`, the AC50 is 12 µM (active) and 19.2 µM (active).

Take `CCCCCCCCCCCCOC(=O)c1cc(O)c(O)c(O)c1`: the AC50 is 46.1 µM (active) and 30.9 µM (active).

`CCOC(C)=O`: the outcome was inactive.

In the case of `CC(C)(C)C1CCCCC1O` (stereo not given), the outcome was inactive.

On to `C=CC(=O)OCC(CO)(COCC(COC(=O)C=C)(COC(=O)C=C)COC(=O)C=C)COC(=O)C=C`, for which the AC50 was 3.32 µM (active).

Turning to `CCCCCCCCCC=CCC1CC(=O)OC1=O` (stereo not given), the result was inactive.

For `CN(C)c1ccc(C(=C2C=CC(=[N+](C)C)C=C2)c2ccccc2)cc1`, the AC50 is 1.36 µM (active) and 23 µM (active).

With `O=c1cc(-c2ccccc2)oc2ccc3ccccc3c12`, the compound was classed as inactive.

`COCN(COC)c1nc(N(COC)COC)nc(N(COC)COC)n1`: the compound was called inactive.

Take `Cc1ccc(S(=O)(=O)O)cc1`: the result was inactive.

Turning to `CCCCCCCCCCCCCC[n+]1ccccc1`, the AC50 was 13.3 µM (active).

For `Oc1ccc(Cc2ccccc2O)cc1`, the result was inactive.

`CCCCc1oc2ccccc2c1C(=O)c1cc(I)c(OCCN(CC)CC)c(I)c1`: the AC50 is 31.3 µM (active) and 50.9 µM (active) and 23 µM (active).

As for `CNNCc1ccc(C(=O)NC(C)C)cc1`, the call was inactive.

Consider `O=S(=O)(O)c1ccc2cc(O)ccc2c1`, for which the call was inactive.

Regarding `OCC1CCC(CO)CC1` (stereo not given), the compound was classed as inactive.

Regarding `O=C(CCCN1CCC(O)(c2ccc(Cl)cc2)CC1)c1ccc(F)cc1`, the compound was classed as inactive.

As to `NCc1cccc(CN)c1`, the outcome was inactive.

`C[C@]12CC[C@@H]3c4ccc(O)cc4CC[C@H]3[C@@H]1C[C@@H](O)[C@@H]2O`: the outcome was inactive.

Take `O=C(NO)c1ccccc1`: the call was inactive.
